# Measured values as given in PubChem BioAssay (NCI).
# This is part of a sample that, as a whole, favours compounds with a hit. Of some 83,000 tested, about 20% had one in any assay.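 Values shown are percent growth following 48 h exposure of cells in 96-well plates to a single concentration of compound; below 10 was considered active.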 Unmarked numbers belong to inactive results. Activity calls are given as the source filed them.
# Test system: COLO 205 colon
# Test: NCI-60 one-dose screen, 48 h (100 = growth as untreated, 0 = no growth, -100 = all killed)
# Details: 10 µM unless noted
row,Structure (SMILES),growth
1,COc1cc(C=O)ccc1OC(=O)c1cc(-c2ccc(C)cc2)n(-c2ccc(S(C)(=O)=O)cc2)n1,126%
2,N#CC1=C(c2cccs2)Nc2c(c(-c3ccccc3)nn2-c2ccccc2)C12C(=O)Nc1ccccc12 (stereo unspecified),55.9%
3,COc1ccc(/C=C/c2nc3ccccc3c(=O)n2CC(=O)Nc2ccccc2)cc1,71%
4,COc1ccc2c(c1)C(=O)N(C)C2C1c2c(cc3c(c2OC)OCO3)CCN1C (stereo unspecified),33.1%
5,Cc1ccc(C(C(=O)NC2CCCCC2)N(Cc2ccccc2Cl)C(=O)c2ccc(CN3CCOCC3)o2)o1 (stereo unspecified),121%
6,O=C(NNC(=S)NCCc1ccccc1)c1ccc(OCc2nc3ccc(Cl)cc3[nH]2)cc1,131%
7,COc1ccc2c(c1)N=c1c-2cc2c(O)[nH]c(=S)n2c1=O,30.7%
8,Cc1ccc(C2CC(c3ccc(NC(=O)Nc4ccccc4)cc3)=NN2c2ccc(S(C)(=O)=O)cc2)cc1 (stereo unspecified),-43.4% (active)
9,COc1ccc(C(=O)NNC(=O)CSc2nc3sc4c(c3c(=O)n2-c2ccc(Cl)cc2)CCCC4)cc1,118%
10,N#Cc1c(-c2ccc(F)cc2)nc(SCc2ccc(F)cc2)nc1N1CCNCC1,-68.8% (active)
11,Cc1ccc(C2CC(c3ccc(NC(=O)Nc4ccccc4)cc3)=NN2c2ccc(S(N)(=O)=O)cc2)cc1 (stereo unspecified),-66.3% (active)
12,O=c1[nH]c2ccccc2cc1CSc1ccccc1Nc1nccc(-c2ccc3c(c2)OCO3)n1,84.9%
13,COc1ccc2c(c1)C(Sc1ccc(F)cc1)c1c(nc(N)c(C#N)c1N)O2 (stereo unspecified),104%
14,O=C1c2cccc3c(N4CCN(Cc5ccccc5)CC4)ccc(c23)C(=O)N1c1cccc(-c2nn(-c3ccccc3)cc2-c2nc3ccccc3s2)c1,119%
15,CCc1ccccc1NC(=O)N/C(N)=N/c1nc2ccccc2s1,-84.1% (active)
16,O=C(N/N=C/c1ccoc1)c1[nH]c2ccc(Br)cc2c1-c1ccccc1,-68.9% (active)
17,COC(=O)c1c(C(=O)OC)c2ccc3c4ccccc4ccc3n2c1C(=O)C(C)Br (stereo unspecified),43.2%
18,COc1cc(CNC(=O)C[C@H](C)CCC=C(C)C)ccc1OCc1cn(-c2ccc(Cl)cc2Cl)nn1,105%

row,Structure (SMILES),growth
1,O=CNc1cccc(-n2cnc3cc(-c4ccc(O)cc4)ccc32)c1,39%
2,O=C(N/N=C/c1occc1Br)c1[nH]c2ccc(Br)cc2c1-c1ccccc1,-73.5% (active)
3,Cc1[nH]nc2ccc3nc(-c4cnn(CCO)c4)c4c(c3c12)CCCC4,47.5%
4,Cc1ccc(C(=O)Nc2cc(-n3ccnc3)cc(C(F)(F)F)c2)cc1-n1cc(-c2cnc3cccnn23)nn1,42.2%
5,Cc1cc(Cl)ccc1NC(=O)Nc1ccc(-c2ccc3c(c2)NC(=O)/C3=C\c2ccc[nH]2)cc1,130%
6,COc1ccc(NC(=O)NN2C(=O)c3ccccc3N(C)C2c2ccc(OC)cc2)cc1 (stereo unspecified),103%
7,COc1ccc(-c2nc3ccc(-c4nnc(SCC(=O)Nc5ccc(/C(C)=N\O)cc5)o4)cc3[nH]2)cc1,107%
8,Cc1ccc2c(c1)nc(-c1ccccc1)n2CC(=O)N=Nc1c(O)[nH]c2ccc(Cl)cc12,-87.6% (active)
9,COc1ccc2c(c1)c(-c1cc(N)n3nc(-c4c[nH]c5ccccc45)cc3n1)cn2C,-83.9% (active)
10,COc1ccccc1/C=C/c1cccc(NC(=S)NCCCCN(C)C)c1,-68.2% (active)
11,Cc1cccc(C)c1Nc1nnc(-c2c[nH]c3ccccc23)o1,110%
12,CCOc1ccccc1NC(=O)N/C(N)=N/c1nc2ccccc2s1,-78.1% (active)
13,N#Cc1ccc(C(=O)NNC(=O)CSc2nc3sc4c(c3c(=O)n2-c2ccc(Cl)cc2)CCCC4)cc1,110%
14,S=C(Nc1ccc(OCc2nc3ccc(Cl)cc3[nH]2)cc1)NC1CCCCC1,-68.4% (active)
15,COC(=O)c1c(C(=O)OC)c2c3ccccc3c3ccccc3n2c1C(=O)C(C)(C)C,80.1%
16,COc1cc(NC(=O)CSc2nnc(-c3ccc(-c4nc5ccc(Cl)cc5[nH]4)cc3)o2)cc(OC)c1OC,74.2%
17,O=C1/C(=C/c2cnc(-c3ccccc3)s2)SC(=S)N1Cc1ccc2c(c1)OCO2,125%
18,CC(=O)c1c2c(c3ccc4c5ccccc5ccc4n13)C(=O)c1ccccc1C2=O,99.8%
